# Test results: the antibiotic and cytotoxicity screens of Wong et al. (2023)
# Screen size: about 39,000 compounds; about 3,300 (8.5%) were called active. The list comes from a sample in which actives are over-represented; it also holds similar structures and randomly drawn compounds.
# System: HepG2
# Test: cytotoxicity call (relative viability < 0.9)
# Details: 10 µM
row,SMILES,cytotoxicity call
1,COc1ccc(S(=O)(=O)Nc2cccc3c2O[C@H](CN(C)Cc2ccc(Cl)c(Cl)c2)[C@H](C)CN([C@@H](C)CO)C3=O)cc1,active
2,COc1ccc(S(=O)(=O)Nc2ccc3c(c2)C(=O)N([C@@H](C)CO)C[C@@H](C)[C@@H](CN(C)Cc2ccc(Cl)c(Cl)c2)O3)cc1,active
3,CCOC(=O)C(C#N)C1=NCCC1 (centres undefined),inactive
4,COc1ccc(S(=O)(=O)N[C@@H]2C=C[C@@H](CC(=O)N3CCN(c4ccccc4)CC3)O[C@H]2CO)cc1,inactive
5,C[C@@H]1CCCCO[C@H](CN(C)Cc2ccc3c(c2)OCO3)[C@H](C)CN([C@H](C)CO)C(=O)c2cc(NC(=O)c3ccccc3)ccc2O1,inactive
6,Cc1noc(C)c1S(=O)(=O)Nc1cccc2c1O[C@H](CN(C)C(=O)Nc1ccccc1)[C@H](C)CN([C@H](C)CO)C2=O,inactive
7,C[C@@H]1CN([C@@H](C)CO)C(=O)c2cccc(NC(=O)NC3CCCCC3)c2O[C@@H]1CN(C)Cc1ccc(Oc2ccccc2)cc1,inactive
8,C[C@@H]1CN([C@@H](C)CO)C(=O)c2cc(NC(=O)Cn3cnnn3)ccc2O[C@@H]1CN(C)Cc1ccc(C(=O)O)cc1,inactive
9,C[C@@H]1CCCCO[C@H](CN(C)CC2CCCCC2)[C@H](C)CN([C@H](C)CO)C(=O)c2cc(NC(=O)c3ccncc3)ccc2O1,inactive
10,C[C@@H]1CN([C@@H](C)CO)C(=O)c2cc(C#CC3(O)CCCC3)cnc2O[C@H]1CN(C)C(=O)CN(C)C,inactive
11,CCCC1CCC(c2ccc(OC(=O)c3ccco3)cc2)CC1 (centres undefined),inactive
12,O=C(C[C@@H]1CC[C@@H]2[C@H](COC[C@H](O)CN2S(=O)(=O)c2ccc(Cl)cc2)O1)N1CCc2ccccc2C1,inactive
13,CC(C)(C)c1c(C(C)(C)C)c1=O,inactive
14,C[C@H](CO)N1C[C@H](C)[C@H](CN(C)S(=O)(=O)c2ccccc2)Oc2ccc(NC(=O)c3ccncc3)cc2CC1=O,inactive
15,O=C(C[C@H]1C=C[C@@H](NC(=O)c2ccc(F)cc2)[C@H](CO)O1)NCc1ccncn1,inactive
16,C[C@H](CO)N1C[C@H](C)[C@@H](CN(C)C(=O)Nc2ccc3c(c2)OCO3)OCc2ccccc2-c2c(n(C)c3ccccc23)C1=O,inactive
17,C[C@@H]1CN([C@H](C)CO)C(=O)c2cccc(NC(=O)c3nc4ccccc4s3)c2O[C@H]1CN(C)Cc1ccc(C(F)(F)F)cc1,inactive
18,C[C@@H]1CCCCO[C@H](CN(C)C(=O)Nc2ccc(C(F)(F)F)cc2)[C@@H](C)CN([C@H](C)CO)C(=O)c2cc(NS(C)(=O)=O)ccc2O1,inactive
19,COc1cccc2c1C(=O)c1c(O)c3c(c(O)c1C2=O)C[C@](O)(C(=O)CO)C[C@H]3O[C@H]1C[C@@H](N)[C@@H](O)[C@@H](C)O1,active
20,CC(C)NC(=O)Nc1ccc2c(c1)CC(=O)N([C@@H](C)CO)C[C@H](C)[C@H](CN(C)S(=O)(=O)c1ccc(F)cc1)O2,inactive
21,C[C@@H]1CCCCO[C@@H](CN(C)Cc2ccc(C(F)(F)F)cc2)[C@@H](C)CN([C@H](C)CO)C(=O)c2cc(NS(=O)(=O)c3ccc(Cl)cc3)ccc2O1,active

row,SMILES,cytotoxicity call
1,C[C@@H]1CN([C@@H](C)CO)C(=O)CCCn2nncc2CO[C@H]1CN(C)C(=O)Nc1ccc(N2CCN(C)CC2)cc1,inactive
2,Cc1noc(C)c1NC(=O)Nc1ccc2c(c1)CC(=O)N([C@@H](C)CO)C[C@H](C)[C@@H](CN(C)S(C)(=O)=O)O2,inactive
3,O=C(C[C@@H]1C[C@@H]2c3cc(NC(=O)Nc4ccc(C(F)(F)F)cc4)ccc3O[C@@H]2[C@@H](CO)O1)NCc1ccc(Cl)cc1,inactive
4,C=CC[C@@H](CC(=O)N[C@H](CO)Cc1ccccc1)C(=O)N[C@H](C)COC(=O)[C@H](CC=C)CC(=O)OC(C)(C)C,inactive
5,COC(=O)C1=C2CC[C@H](CO)NC(=O)N[C@@H](Cc3ccccc3)C(=O)NCc3cn(nn3)C[C@H](Cc3ccccc3)NC(=O)c3oc(c(C(=O)OC)c3C(=O)OC)CC[C@H](CO)NC(=O)N[C@@H](Cc3ccccc3)C(=O)NCc3cn(nn3)C[C@H](Cc3ccccc3)NC(=O)C(=C1C(=O)OC)O2,inactive
6,C[C@@H]1CN([C@H](C)CO)C(=O)Cc2cc(NC(=O)Cn3cnnn3)ccc2O[C@@H]1CN(C)S(=O)(=O)c1cn(C)cn1,inactive
7,COc1ccc(NC(=O)N(C)C[C@@H]2OCCCC[C@@H](C)Oc3ccc(NS(=O)(=O)c4ccc(F)cc4)cc3C(=O)N([C@H](C)CO)C[C@H]2C)cc1,inactive
8,C[C@@H]1CCCCO[C@H](CN(C)Cc2ccc(C(F)(F)F)cc2)[C@H](C)CN([C@H](C)CO)C(=O)c2cc(NS(=O)(=O)c3ccc(Cl)cc3)ccc2O1,active
9,CS(=O)(=O)N1CCn2cc(Cn3cccn3)nc2C1,inactive
10,C[C@@H]1CCCCO[C@@H](CN(C)Cc2ccc(C(F)(F)F)cc2)[C@@H](C)CN([C@H](C)CO)C(=O)c2cc(NC(=O)Nc3ccc4c(c3)OCO4)ccc2O1,inactive
11,C[C@@H]1CN([C@@H](C)CO)C(=O)Cc2cc(NC(=O)Cc3ccccc3)ccc2O[C@H]1CN(C)C(=O)Nc1ccc(C(F)(F)F)cc1,inactive
12,N#CC1(N[C@@H](Cc2ccccc2)c2ccccc2)CCCCCC1,inactive
13,C[C@@H]1CN([C@@H](C)CO)C(=O)c2cc(NC(=O)Cc3cn(C)c4ccccc34)ccc2O[C@@H]1CN(C)Cc1ccc(Oc2ccccc2)cc1,inactive
14,C[C@@H]1CCCCO[C@@H](CN(C)Cc2ccc(Cl)c(Cl)c2)[C@@H](C)CN([C@H](C)CO)C(=O)c2cc(NC(=O)Cc3ccccc3)ccc2O1,active
15,CC(=O)n1cc([C@@H]2C=C(C(=O)NCc3ccccc3)O[C@H](OCc3ccc(CO)cc3)C2)c2ccccc21,inactive
16,COc1ccc(S(=O)(=O)N(C)C[C@@H]2Oc3cc(-c4ccccc4OC)ccc3S(=O)(=O)N([C@@H](C)CO)C[C@H]2C)cc1,inactive
17,C[C@@H]1CN([C@@H](C)CO)C(=O)c2cc(C#Cc3ccccc3F)cnc2O[C@H]1CN(C)S(=O)(=O)c1ccccc1F,active
18,Cc1noc(C)c1S(=O)(=O)N(C)C[C@@H]1Oc2ccc(NS(=O)(=O)c3ccc(Cl)cc3)cc2CC(=O)N([C@@H](C)CO)C[C@@H]1C,inactive
19,O=C(O)CNC(=O)C(=O)O,active
20,O[C@H]1CCN(c2nccs2)C1,inactive
21,C[C@@H]1CN([C@H](C)CO)C(=O)Cc2cc(NC(=O)Nc3ccc(F)cc3)ccc2O[C@@H]1CN(C)Cc1ccc(C(=O)Nc2ccccc2N)cc1,active
